Source: PubChem (The Scripps Research Institute Molecular Screening Center)
PAFAH1B3 FP inh: inhibitors of human PAFAH1B3; Q15102; recombinant PAFAH1B3, FP-rhodamine probe, fluorescence polarization; inhibition, % at 3.39 µM; 340,000 tested, 0.28% active;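 active = inhibition above the screen-wide average of all tested compounds plus 3 SD, cut at about 25% in these data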;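 note: 0% = enzyme with DMSO only and 100% = wells lacking PAFAH1B3 protein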
PKA-R1A activ: PKA-R1A complex activation; P00514+P68181; PKA-R1A dissociation, Cy5-IP20 fluorescence polarization; scaled: DMSO 0%, 113 µM cGMP 100%; activation, % at 11.4 µM; 340,000 tested, 0.083% active; AID 504707;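 active = percent activation above the mean of all tested compounds plus 3 SD, cut at about 19% in these data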;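 note: higher means more PKAc released from R1A so a rise in polarization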
PAFAH2 inh: PAFAH2 (human) inhibition; Q99487; inhibition, % at 3.39 µM; recombinant PAFAH2, FP-rhodamine activity probe, fluorescence polarization; 340,000 tested, 0.99% active;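 active = inhibition above the mean over all tested compounds plus 3 SD, cut at about 30% in these data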;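 note: inhibitors block probe labeling of enzyme so polarization drops; 0% = enzyme with DMSO and 100% = wells lacking PAFAH2 protein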
pPAFAH FP inh: inhibitors of human plasma PAF acetylhydrolase (pPAFAH) | recombinant pPAFAH, FP-rhodamine probe fluorescence polarization | inhibition, % at 3.39 µM | 330,000 tested, 1.5% active;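 active = inhibition above the mean inhibition across the screen plus 3 SD, cut at about 25% in these data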;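 note: inhibitors block binding of the rhodamine activity-based probe so polarization drops; 0% = enzyme with DMSO and 100% = wells lacking pPAFAH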
Target sequence (Q13093 whole entry, looked up): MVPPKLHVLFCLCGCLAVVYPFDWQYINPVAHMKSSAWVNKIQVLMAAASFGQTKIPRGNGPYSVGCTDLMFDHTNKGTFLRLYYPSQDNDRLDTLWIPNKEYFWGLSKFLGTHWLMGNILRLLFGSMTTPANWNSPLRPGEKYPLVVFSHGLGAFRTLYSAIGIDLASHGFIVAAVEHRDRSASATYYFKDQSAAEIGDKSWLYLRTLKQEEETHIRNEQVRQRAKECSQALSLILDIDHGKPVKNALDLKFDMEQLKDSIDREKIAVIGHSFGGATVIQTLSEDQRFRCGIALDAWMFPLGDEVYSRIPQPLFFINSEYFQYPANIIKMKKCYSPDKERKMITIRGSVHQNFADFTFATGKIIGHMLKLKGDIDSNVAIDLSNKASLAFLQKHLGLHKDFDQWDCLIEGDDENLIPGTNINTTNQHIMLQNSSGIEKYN
PAFAH1B2 FP inh: PAFAH1B2 (human) inhibition | P68402 | recombinant PAFAH1B2, FP-rhodamine activity probe, fluorescence polarization | inhibition, % at 3.39 µM | 340,000 tested, 1.2% active | AID 492953;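 active = inhibition above the mean of all tested compounds plus 3 SD, cut at about 24% in these data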;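 note: 0% = enzyme with DMSO and 100% = wells lacking PAFAH1B2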
PKA-R2B activ: activates the human PKA-R2B holoenzyme complex; 340,000 tested, 0.079% active; activation, % at 11.4 µM; PKA-R2B holoenzyme dissociation, Cy5-IP20 fluorescence polarization; R2B truncated from residue 108, S112A mutant; 0% DMSO only, 100% 113 µM cGMP;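 active = activation above a cutoff set at the mean over all compounds plus 3 SD, cut at about 18% in these data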;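 note: higher means more holoenzyme dissociation and a rise in polarization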
PAFAH1B3 conf FP: PAFAH1B3 (human) inhibition, confirmed | 390 tested, 30% active | recombinant PAFAH1B3, FP-Rh activity-based probe, fluorescence polarization | AID 493032 | shares compounds with PAFAH1B3 FP inh | inhibition, % at 3.39 µM;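 active = average inhibition over triplicate runs above the hit cutoff set in the earlier primary screen, cut at about 25% in these data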;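 note: 0% = enzyme with DMSO and 100% = wells lacking PAFAH1B3 protein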
* = called active by the depositor; x = not tested or not shown. An excerpt weighted towards active compounds, which were near 2.6% of everything screened.

SMILES	PAFAH1B3 FP inh	PKA-R1A activ	PAFAH2 inh	pPAFAH FP inh	PAFAH1B2 FP inh	PKA-R2B activ	PAFAH1B3 conf FP
NC(=O)c1ccc(NC(=O)COC(=O)c2ccc3c(c2)OCCO3)cc1	11	-7	18	0	5	0	x
O=c1c(O)c(-c2ccccc2)oc2cc(O)cc(O)c12	23	-7	13	7	12	-3	x
O=S(=O)(Nc1c(S(=O)(=O)c2ccccc2)c2nc3ccccc3nc2n1C1CCCCC1)c1ccccc1	60*	8	10	20	21	6	9
CCN(c1ccccc1)c1cc2ccccc2c(=O)[nH]1	26*	-12	7	3	13	-6	8
Cc1ccc(S(=O)(=O)CCC(=O)Nc2cc(Cl)ccc2-n2cncn2)cc1	1	2	-8	2	2	-8	x
CCC(C)n1c(NC(=O)c2ccccc2)c(C#N)c2nc3ccccc3nc21 (configuration not stated)	35*	-2	-2	14	2	13	8
CC(C)Cn1c(N)c(C(=O)NCC2CCCO2)c2nc3ccccc3nc21 (configuration not stated)	32*	-18	12	13	8	-13	14
COCCCNC(=S)N1CCCN(c2nc3cc(C)c(C)cc3cc2C#N)CC1	26*	-11	2	-1	10	7	4
COc1cc(OC)cc(-c2c(-c3cccs3)c3cc(-c4ccc(N(C)C)nc4)ccc3n2C)c1	3	-6	3	16	-4	-7	x
N#Cc1c(NC(=O)c2ccc(Br)o2)n(-c2ccccc2)c2nc3ccccc3nc12	65*	-9	16	7	17	3	48*
O=C(COC(=O)/C=C/c1cccc(Cl)c1Cl)Nc1ccc2[nH]c(=O)[nH]c2c1	4	-11	-13	-1	3	7	x
O=C(NCc1cccnc1)c1ccc(S(=O)(=O)Nc2ccccc2)cc1	6	2	2	24	4	-2	x
Cc1ccc(SC2=C(Sc3ccc(C)cc3)C(=O)c3ccccc3C2=O)cc1	38*	-11	16	8	21	2	35*
N=C1/C(=C/c2ccc(-c3cccc(C(=O)O)c3)o2)C(=O)N=C2SC(CC(=O)N3CCOCC3)=NN12	30*	3	14	14	11	-5	17
CC1C=CCC2C(=O)N(c3ccccc3OC(=O)c3cccs3)C(=O)C12 (configuration not stated)	-1	-2	2	-2	4	-7	x
O=C1C(Cl)=C(Nc2ccccc2)C(=O)c2ccccc21	26*	-7	15	4	11	-8	20
OCC#Cc1ncc(C(F)(F)F)cc1Cl	28*	0	-3	4	1	6	25
CCN(CC)CC(C)(C)C(=O)/C=C/c1ccc(/C=C/C(=O)C(C)(C)CN(CC)CC)cc1	7	-2	-8	x	-1	-3	x
Cc1cn2c(N)c(C=C3C=C(Cl)C(=O)C(Cl)=C3)c(=O)nc2s1	35*	0	6	x	9	-1	23
O=C(CCCN1C(=O)/C(=C\c2ccccc2)SC1=S)Nc1cccc(C(=O)O)c1	4	-8	4	4	0	7	x
CCN(CC(=O)NCc1cccs1)CC(=O)Nc1cccc(S(N)(=O)=O)c1	-5	-5	-1	0	5	2	x
Cc1ccc(C(=O)NC2(O)C(=O)c3ccccc3C2=O)cc1C	37*	-3	24	2	8	4	37*
CC1OC(Nc2cccc3ccccc23)C(O)C(O)C1O (configuration not stated)	32*	1	14	0	4	-10	9
CCCC[n+]1c2ccccc2cc2ccccc21	27*	-11	3	3	7	-12	35*
COC(=O)C1CCN(C(=O)COC(=O)c2ccc3[nH]c4c(c3c2)CCCC4)CC1	6	-3	8	3	0	-10	x
SMILES	PAFAH1B3 FP inh	PKA-R1A activ	PAFAH2 inh	pPAFAH FP inh	PAFAH1B2 FP inh	PKA-R2B activ	PAFAH1B3 conf FP
O=C(Oc1ccc2ccc(=O)oc2c1)C1CCCCC1	0	-19	3	4	-1	-9	x
COc1ccccc1NC1=C(N2CCCCC2)C(=O)c2ccccc2C1=O	42*	-2	13	-7	7	-9	21
O=C(COC(=O)c1ccncc1)Nc1ccccc1	3	-2	-9	3	1	-5	x
C[C@@H]1CN([C@H](C)CO)C(=O)c2cc(C#Cc3ccccc3F)cnc2O[C@@H]1CN(C)S(=O)(=O)c1ccccc1F	x	-5	x	x	x	5	x
COc1cc([N+](=O)[O-])ccc1NC(=O)COC(=O)c1n[nH]c2ccccc12	3	3	7	-1	-1	1	x
CCOC=C1C(=O)N(C(C)=O)c2cc(OC)c(OC)cc21	0	3	-4	x	0	-7	x
O=C(/C=C/c1ccc(O)cc1)c1ccc(NC2=C(N3CCCCC3)C(=O)c3ccccc3C2=O)cc1	54*	-4	25	7	14	10	22
CC1(C)C=C2C(=NN(c3ccccc3)C(N)=C2C#N)CO1	44*	4	4	8	12	2	51*
O=C(NCc1ccccc1OC(F)(F)F)C1CCC(=O)N(CCc2ccccn2)C1 (configuration not stated)	-3	-10	5	5	-2	4	x
Cc1ccc(NC2=C(N3CCCCC3)C(=O)c3ccccc3C2=O)cc1	41*	-2	29	-1	12	1	17
CCOC(=O)c1sc(NC(=O)CN2C(=O)NC3(CC(C)CC(C)(C)C3)C2=O)cc1C (configuration not stated)	3	-9	-7	-10	2	-10	x
COC(=O)c1cc(C)sc1NC(=O)C1CC(=O)NN1Cc1ccccc1 (configuration not stated)	0	-6	5	6	-1	-1	x
Cc1nc(N)sc1-c1csc(Nc2cccc(C(=O)O)c2)n1	29*	-2	9	x	11	5	8
O=C(O)c1ccc(NC2=C(Cl)C(=O)c3ccccc3C2=O)cc1	33*	11	12	-2	12	7	23
CN(C)CCCCCCCCCCC(=O)/C=N/O	27*	4	8	6	12	-15	22
CC(CC(=O)Nc1ccc2c(c1)OCO2)c1ccccc1 (configuration not stated)	9	-5	5	8	2	0	x
Cc1sc2ncnc(SCC(=O)N3CCCCC3)c2c1C	4	-5	-2	-4	2	3	x
N#Cc1cc2ccc(N3CCOCC3)cc2cc1C#N	60*	-3	18	9	7	2	15
O=[N+]([O-])c1ccc(N/N=C/c2ccccc2O)cc1	26*	4	6	9	9	2	15
O=C(COC(=O)c1ccccc1C(=O)c1ccccc1)NCCc1ccccc1	6	0	13	1	2	-13	x
